Results published in PubChem BioAssay (NCI).
About 83,000 compounds went through this panel and 20% of them were active in at least one assay; those are over-represented in the sample as a whole.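 Interpretation: 100, growth as untreated; towards 0, rising growth inhibition; 0, no net growth; 0 to -100, cell death. Compounds scoring below 10 were considered active.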 A number with no mark means an inactive call. Activity calls are given as the source filed them.

Each compound was assayed on MDA-MB-468 breast (assay: NCI-60 one-dose screen, 48 h (100 = growth as untreated, 0 = no growth, -100 = all killed)). Conditions: 10 µM unless noted.

Row | SMILES | growth
1 | OC1CCCc2ccccc21 (stereo not given) | 97.4%
2 | C=C1C(=O)O[C@H]2[C@H]1CC/C(COC(=O)NCc1ccc(Cn3c(=O)sn(CCI)c3=O)cc1)=C\CC[C@@]1(C)O[C@@H]21 | -37.1% (active)
3 | Cc1ccc2c(c1)C(=O)/C(=C/c1cccc(F)c1)S2 | 84.7%
4 | CC(C)COCC(CN(Cc1ccccc1)c1ccccc1)N1CCCC1 (stereo not given) | 32.7%
5 | NC[C@@H]1CCN(c2cc3c(cc2F)c(=O)n(N)c(=O)n3Cc2ccc(-c3ccccc3)cc2)C1 | 72.6%
6 | CCNc1nnnn1CC | 101%
7 | COc1ccc(/C=N/NC(=O)c2cnn(CC(O)Cc3ccccc3)c2N)cc1OC1CCCC1 (stereo not given) | 93.4%
8 | O=C1OC(c2ccc(-c3ccccc3)cc2)=C/C1=C/c1c(Cl)cccc1Cl | 90.8%
9 | O=S1(=O)NCCN1CCNc1nccc(-c2c(-c3cccc(O)c3)nc3sccn23)n1 | 96.8%
10 | CC1=C(C)C(=O)C(Nc2cccc(C(F)(F)F)c2)=C(Br)C1=O | -61.4% (active)
11 | Oc1ccc(N=Cc2ccccc2)cc1 | 53.9%
12 | CCCCCCCCn1ccc2cc(NC(=O)Cn3cc(CN4CCCCC4)nn3)ccc21 | -14.6% (active)
13 | CCCCCCN(CCCCCC)CC(O)c1ccc2c3c(cccc13)CC2 (stereo not given) | 55.6%
14 | O=C(Nc1ccc2ccccc2c1)c1cc2ccccc2cc1O | 123%
15 | O=C(OCc1ccc2c(Cl)cc(Cl)c(O)c2n1)N1CCNCC1 | 33.6%
16 | [2H]c1cc2c(c([2H])c1F)/C(=C/c1[nH]c(C)c(C(=O)NCCN(CC)CC)c1C)C(=O)N2 | 118%
17 | OCCN1CCOCC1 | 117%
18 | Cc1ccc(C(C)C)c(OCc2ccc(C(=O)N/N=C/c3cccc(O)c3O)cc2)c1 | 75.7%
19 | Oc1ccc(Nc2nccc(-c3ccc4ccccc4c3)n2)cc1 | 20.7%
20 | COc1cc(/C=C2\CCCC3=C2N=C2SC=NN2C3c2cc(OC)c(OC)c(OC)c2)cc(OC)c1OC (stereo not given) | 18.1%

Row | SMILES | growth
21 | CCn1c(C)nc2cc(C(N)=O)ccc21 | 102%
22 | COc1cc(Cc2cc(-c3ccc(Cl)cc3)n[nH]c2=O)ccc1O | 73.9%
23 | COc1cc(CNc2oc(-c3ccccc3)c(-c3ccccc3)c2C#N)cc(CN2CCN(C)CC2)c1O | 57.4%
24 | COc1ccc2[nH]cc(-c3nc(-c4cn(C)c5c(Cl)nccc45)cs3)c2c1 | 18.1%
25 | CSCCC1NC(=O)C(C(C)=Nc2ccccc2)=C1O (stereo not given) | 109%
26 | COc1ccc(C(=O)n2nc(-c3ccccc3)nc2N)cc1OC | 68.8%
27 | COc1cc(C(=O)/C=C/c2cccnc2Nc2ccc(Cl)cc2)cc(OC)c1OC | -80.1% (active)
28 | NS(=O)(=O)c1ccc(N=Nc2c(O)n(Cc3ccccc3)c3ccc(Cl)cc23)cc1 | 83.3%
29 | Cc1ccccc1C1CC(=O)c2ccccc2C1C (stereo not given) | 83%
30 | CC1=CC(=Nc2ccc(N(C)C)cc2)C=C(C)C1=O | 15%
31 | CC1=C[S+](c2ccccc2)c2cccc3cc4ccccc4c1c23 (stereo not given) | -70% (active)
32 | COc1ccc2c(c1)c(CC(=O)[Se]C)c(C)n2C(=O)c1ccc(Cl)cc1 | -11.6% (active)
33 | CCN(CC)c1ccc(/C=N/NC(=O)CSc2nc3ccccc3c(=O)n2CCc2ccc(S(N)(=O)=O)cc2)c(O)c1 | -7.72% (active)
34 | CCCN1[C@@H]2CC[C@H]1/C(=C\c1ccc(OC)c(OC)c1)C(=O)/C2=C/c1ccc(OC)c(OC)c1 | 17.7%
35 | O=C1c2ccccc2NC(c2cn(-c3ccccc3)nc2-c2cccs2)N1Cc1ccccc1 (stereo not given) | 95.4%
36 | O=P(O)(O)OCC1OC(n2cnc3c(NCc4ccccc4)ncnc32)C(O)C1O (stereo not given) | -28.6% (active)
37 | Cc1ccc(S(=O)(=O)NC(CCC(=O)Nc2ccc(Cl)cc2)C(=O)Nc2ccc(Cl)cc2)cc1 (stereo not given) | 29%
38 | Cc1ccc(F)cc1NC(=O)c1cc(Cl)ccc1Nc1ccccc1 | 61.8%
39 | COc1c(B(O)O)cccc1-c1nc2ccc3[nH]ncc3c2c2c1C1CCC2C1 (stereo not given) | 89.9%
40 | O=C(NCc1cn(Cc2cccc(Oc3ccccc3)c2)nn1)c1cccnc1NCc1ccc(Cl)cc1 | 17.3%
